What was measured:
Format in all cases: functional
Plasmodium falciparum [1] = test: GSK_TCMDC: Inhibition of Plasmodium falciparum 3D7 in whole red blood cells, using parasite LDH activity as an index of growth. Test compounds present at 2uM
Plasmodium falciparum [2] = test: GSK_TCMDC: Inhibition of Plasmodium falciparum Dd2 in whole red blood cells, using parasite LDH activity as an index of growth. Test compounds present at 2uM
HepG2 = test: GSK_TCMDC: Percent inhibition of human HepG2 cell line. Test compounds present at 10uM.

Row | SMILES | Inhibition (Plasmodium falciparum [1]) [%] | Inhibition (Plasmodium falciparum [2]) [%] | Inhibition (HepG2) [%]
1 | Cl.Oc1ccc(C2CNCCc3c2cc(O)c(OCc2ccccc2)c3Cl)cc1 (stereo not given) | 98 | 8 | 14
2 | Cc1cc(C2CCN(CCCCNC(=O)c3ccc(NC(=O)c4ccc(Cl)cc4)cc3)CC2)c(C)cc1OCCN(C)C | 100 | 77 | 18
3 | CC(=O)Nc1ccc(C(=O)Nc2cccc(-c3cccc(-c4nc5ccccc5[nH]4)c3)c2)cn1 | 100 | 100 | 3
4 | O=C(/C=C/c1ccc(Cl)c(Cl)c1)NCCCCCN1CCN(C(=O)Nc2ccc(Cl)c(C(F)(F)F)c2)CC1 | 100 | 0 | 22
5 | COc1ccc2nc(-c3ccccc3)cc(NCCCNc3cc(-c4ccccc4)nc4ccc(OC)cc34)c2c1.Cl | 99 | 99 | 100
6 | COc1cccc(CNC[C@@H](O)[C@H](Cc2ccccc2)NC(=O)c2cc(N3CCCC3=O)c3[nH]cc(C(C)C)c3c2)c1 | 96 | 98 | 5
7 | COc1ccc(NC(=O)CSc2nc(-c3ccccc3Cl)ns2)cc1 | 96 | 75 | 11
8 | Cc1cc2nc(-c3cc(-c4cccc(NS(C)(=O)=O)c4)cnc3N)[nH]c2cc1C | 100 | 32 | 43
9 | CN1CCCC(CN2CCN(Cc3ccc(-c4ccc(-c5nc6ccccc6[nH]5)cc4)cc3)CC2)C1.O=C(O)C(F)(F)F (stereo not given) | 100 | 100 | 69
10 | COc1ccc2c(NCCc3ccccc3)cc(-c3ccccc3)nc2c1.Cl | 98 | 1 | 13
11 | Cc1ccc2nc(C)cc(N/N=C/c3cccc([N+](=O)[O-])c3)c2c1 | 100 | 99 | 0
12 | O=c1ccc(CNc2nc(NCCc3ccccc3)nc3cc(Cl)ccc23)c[nH]1 | 95 | 78 | 21
13 | CCOC(=O)C1=C(C)N=c2sc(=Cc3cc(Cl)ccc3O)c(=O)n2C1c1ccc(OC)cc1 (stereo not given) | 99 | 65 | 0
14 | CC(C)N1CCN(C(CN2CCN(CCCOc3cccc4ccccc34)CC2)c2ccc(F)cc2)CC1.Cl (stereo not given) | 100 | 75 | 54
15 | N#Cc1ccc(N/C(=N\c2ccccc2Cl)NC2CCN(Cc3ccccc3)CC2)c(O)c1 | 100 | 97 | 31
16 | CC(C)N1CCC(N(Cc2ccc(-c3ccc(C(F)(F)F)cc3)cc2)C(=O)Cn2c(CCc3cccc(F)c3F)cc(=O)c3cn(C)nc32)CC1.O=C(O)C(O)C(O)C(=O)O | 89 | 78 | 100
17 | CCn1c(Sc2ccc(C#N)c([N+](=O)[O-])c2)nnc1-c1ccc(Cl)cc1 | 97 | 93 | 0
18 | Cl.N=C(NCCCc1ccccc1)c1cccc(C(=N)NCCCc2ccccc2)n1 | 98 | 0 | 44
19 | COc1c(C(=O)NC2CCN(Cc3ccccc3)C2)cnc2ccccc12.Cl (stereo not given) | 86 | 12 | 2
20 | Cc1cc(N2CCC(NS(=O)(=O)c3cccc4cccnc34)CC2)nc(Nc2cccc(C#N)c2)n1.O=C(O)C(F)(F)F | 98 | 87 | 12
21 | Cc1cccc2nc(-c3cccc(-c4ccc(NC(=O)CN5CCOCC5)cc4)c3)[nH]c12 | 94 | 12 | 59
22 | CCOc1cc(Cl)c(C(C)NC(=O)c2ccccc2)cc1OCC (stereo not given) | 91 | 49 | 0
23 | Cl.N=C(Cc1ccc(Cl)cc1)NCCN1CCCCCC1 | 93 | 94 | 0
24 | Cc1cccc(Cn2c(C(N)=O)nn(-c3ccc([N+](=O)[O-])cc3C#N)c2=S)c1 | 100 | 48 | 1
25 | Cc1ccc(O)c(C(=O)c2cc(C(=O)Nc3ccccc3C)c(=O)n(-c3ccccc3C)c2)c1 | 98 | 81 | 0
26 | CCCNC(=O)C1Cc2cc(OC)c(OC)cc2C2(N1)C(=O)N(Cc1cccc(OC)c1)c1ccccc12 (stereo not given) | 91 | 63 | 11
27 | O=C(Nc1ccc2[nH]c(-c3ccccc3)nc2c1)c1cc(-c2ccc3c(c2)OCCO3)n[nH]1.O=C(O)C(F)(F)F | 100 | 75 | 58
28 | CCCCNC(=N)Nc1ccc(OCCCOc2ccc(NC(=N)NCCCC)cc2)cc1 | 96 | 97 | 15

Row | SMILES | Inhibition (Plasmodium falciparum [1]) [%] | Inhibition (Plasmodium falciparum [2]) [%] | Inhibition (HepG2) [%]
29 | Cc1cccc(OC(C)C(=O)Nc2cc(C(F)(F)F)ccc2N2CCOCC2)c1 (stereo not given) | 100 | 98 | 2
30 | Cc1cc(C2CCN(CCCCNC(=O)c3ccc(-c4ccc(C(F)(F)F)cc4)cc3)CC2)c(C)cc1OCCO | 99 | 3 | 31
31 | COc1cc(Cc2cnc(N)nc2N)ccc1OCc1ccc(NC(C)=O)cc1 | 98 | 0 | 9
32 | CC1c2cccc(O)c2CCN1CCc1ccc(Cl)c(Cl)c1.Cl (stereo not given) | 100 | 99 | 18
33 | Cc1cc(NC(=O)c2cc(Br)ccc2Cl)n(-c2nc(C)c(C)c(=O)[nH]2)n1 | 91 | 83 | 54
34 | COc1ccc2nccc([C@@H](O)CN3CCC(NCCOc4ccc(F)cc4[N+](=O)[O-])CC3)c2c1.O=C(O)C(=O)O | 99 | 92 | 8
35 | COc1cc2nc(N3CCC(CNC(=O)c4cc5ccccc5s4)CC3)nc(N)c2cc1OC | 100 | 100 | 8
36 | CCc1nc(N)nc(N)c1-c1ccc(C(C)(C)C)cc1 | 94 | 0 | 27
37 | Cc1cc(OCC2CCN(c3ncc(C(=O)Nc4ccccc4)cc3Cl)CC2)ccc1F | 91 | 87 | 27
38 | CCCC1(NC[C@@H](O)[C@H](Cc2ccccc2)NC(=O)c2cc(NCC)cc(N3CCCCS3(=O)=O)c2)CCC1.Cl | 100 | 86 | 0
39 | COc1ccccc1CCNc1nc(C)cc(N[C@@H](Cc2ccccc2)C(=O)NCc2cccc(F)c2)n1.O=C(O)C(F)(F)F | 99 | 86 | 31
40 | Cc1nc(-c2ccc(-c3ccc(C(=O)Nc4ccc(-n5ccnc5)c(N5CCN(C)CC5)c4)cc3)c(C)c2)no1 | 100 | 100 | 34
41 | Cc1cc(C2CCN(CCCCNC(=O)c3ccc(-c4ccc(C#N)cc4)cc3)CC2)c(C)cc1OCCO | 96 | 68 | 20
42 | O=C(Nc1ccc(Cn2ncc(N3CCNCC3)c(Cl)c2=O)cc1)Nc1ccc(-c2ccccc2)cc1.O=C(O)C(F)(F)F | 98 | 33 | 29
43 | Br.c1ccc(-c2nc(Nc3ccncc3)sc2-c2ccccc2)cc1 | 97 | 18 | 0
44 | Cc1cc(Cl)ccc1NC(=O)Nc1ccc2nccc(N3CCN(C)CC3)c2c1 | 100 | 74 | 0
45 | COc1cc(OC)nc(C(Sc2ccc(NC(=O)c3cccs3)cc2)c2ccccc2)n1 (stereo not given) | 97 | 96 | 7
46 | CC(=O)Nc1cc(C(=O)Nc2cccc(-c3cccc(-c4nc5cccc(C)c5[nH]4)c3)c2)ccc1C | 100 | 62 | 25
47 | Cc1ccc(Nc2ccnc(Nc3ccc(F)c(Cl)c3)n2)cc1O.Cl | 100 | 52 | 9
48 | Cc1cc(C)c2c(c1)C(=NO)CCN2 | 94 | 2 | 2
49 | Cc1nc(N)nc(N)c1-c1ccc(Cl)c(Cl)c1 [METOPRINE] | 95 | 0 | 66
50 | CC(C)c1ccc(NC(=O)Nc2ccc(Cn3ncc(N4CCCNCC4)c(Cl)c3=O)cc2)cc1.O=C(O)C(F)(F)F | 85 | 27 | 11
51 | CNC(=O)Cc1ccc(C(=O)Nc2cccc(-c3cccc(-c4nc5cccc(C)c5[nH]4)c3)c2)cc1 | 96 | 53 | 15
52 | COc1ccc2nc(C)cc(N/N=C/c3ccccc3[N+](=O)[O-])c2c1 | 100 | 99 | 2
53 | COc1cc(Cc2cnc(N)nc2N)cc(CC(C)O)c1O (stereo not given) | 93 | 2 | 0
54 | Br.COc1ccc(OC)c2c1CCN(C)C2Cc1cccc2ccccc12 (stereo not given) | 91 | 79 | 13
55 | CN(C(=O)c1snnc1-c1ccccc1)C1CCN(CCCCCNC(=O)/C=C/c2ccc(Cl)c(Cl)c2)CC1 | 96 | 58 | 44
